Test results taken from PubChem BioAssay (EPA / NIEHS).
Results filed as inconclusive are left out. Active and inactive are the calls of the source. The calls were made as follows, unless noted: active = hit-call score of the fitted dose curve at least 0.9, where 1 is the maximum; inactive = score below 0.9.

What was measured:
[1] = CCTE_Mundy_HCI_Cortical_Synap_Neur_Matur_NeuriteSpotCountPerNeuriteLength: CCTE's Synaptogenesis and Neurite Maturation Assay in rat cortical cells for Neurite Spot Count per Neurite Length, Mundy Lab (AID 2284210)
How it was run: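 Synaptophysin spots per unit neurite length, measured by automated imaging of MAP2/synaptophysin/Hoechst-stained neurons. Cultures from rat cortex received chemical at DIV 7 with media change through DIV 12; glial growth arrested by AraC at DIV 5; DMSO baseline.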

[2] = CCTE_Mundy_HCI_Cortical_Synap_Neur_Matur_BPCount: CCTE's Synaptogenesis and Neurite Maturation Assay in rat cortical cells for Branch Point Count, Mundy Lab (AID 2284211)
How it was run: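 HCI read-out of branch points from MAP2/synaptophysin/Hoechst immunofluorescence; rat cortical cultures, AraC DIV 5, dosing DIV 7, fixed DIV 12; fit in positive direction vs DMSO baseline.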

[3] = CCTE_Mundy_HCI_Cortical_NOG_NeuriteCount: CCTE's Neurite Outgrowth Assay in rat cortical cells for Neurite Count, Mundy Lab (AID 2284212);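 also: cells fixed about two days after chemical exposure began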
How it was run: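 Rat cortical primary cells; compound added 2 h post-plating, 1/10 dilution of working solution. Anti-betaIII-tubulin/AF488 ICC; ArrayScan neurite count vs DMSO.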

[4] = CCTE_Mundy_HCI_Cortical_NOG_NeuriteLength: CCTE's Neurite Outgrowth Assay in rat cortical cells for Neurite Length, Mundy Lab (AID 2284213)
How it was run: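 First, rat primary cortical cells were plated and, 2 h later, given test chemical as a 1/10 dilution. Finally, βIII-tubulin immunostaining enabled automated imaging of neurite length.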

[5] = CCTE_Mundy_HCI_Cortical_Synap_Neur_Matur_NeuriteLength: CCTE's Synaptogenesis and Neurite Maturation Assay in rat cortical cells for Neurite Length, Mundy Lab (AID 2284214)
How it was run: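 Cultures of rat primary cortical cells received chemical at DIV 7 and were fixed at DIV 12, after glial arrest with AraC at DIV 5. Neurite length was measured by automated imaging of MAP2 immunofluorescence.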

[6] = CCTE_Mundy_HCI_Cortical_Synap_Neur_Matur_NeuriteSpotCountPerNeuron: CCTE's Synaptogenesis and Neurite Maturation Assay in rat cortical cells for Neurite Spot Count per Neuron Count, Mundy Lab (AID 2284215)
How it was run: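 Rat primary cortical cultures given AraC at DIV 5, dosed from DIV 7 to DIV 12 with media change. Fixed, stained for MAP2, synaptophysin and Hoechst; neurite-associated synaptophysin puncta per neuron quantified by high-content imaging versus DMSO.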

[7] = CCTE_Mundy_HCI_Cortical_Synap_Neur_Matur_SynapseCount: CCTE's Synaptogenesis and Neurite Maturation Assay in rat cortical cells for Synapse Count, Mundy Lab (AID 2284218)
How it was run: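 Cells were plated, allowed 2 hr to attach, treated with AraC at DIV 5, then exposed to chemicals from DIV 7 until DIV 12. After fixation and MAP2/synaptophysin immunolabelling, synapses per neuron were quantified by automated imaging against DMSO.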

[8] = CCTE_Mundy_HCI_Cortical_Synap_Neur_Matur_NeuriteCount: CCTE's Synaptogenesis and Neurite Maturation Assay in rat cortical cells for Neurite Count, Mundy Lab (AID 2284222);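 also: exposure from day 7 to day 12 in vitro with readout at day 12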
How it was run: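 Rat cortical neurons, 96-well; AraC DIV 5; chemical + media change DIV 7; end DIV 12. Fix PFA/Hoechst, anti-MAP2 + anti-synaptophysin IF. HCI neurite count vs DMSO baseline.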

[9] = CCTE_Mundy_HCI_Cortical_Synap_Neur_Matur_CellBodySpotCount: CCTE's Synaptogenesis and Neurite Maturation Assay in rat cortical cells for Cell Body Spot Count, Mundy Lab (AID 2284223)
How it was run: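 Primary rat cortical cultures, AraC added at DIV 5; dosed DIV 7 through DIV 12 […]. Fixed, stained for MAP2 and synaptophysin with Hoechst; cell body-associated synaptophysin puncta per neuron counted by high-content imaging, loss vs DMSO.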

[10] = UKN2_HCS_IMR90_cell_viability: Viability Assessment in the University of Konstanz (UKN) Leist Lab Neural Crest Cell Migration Assay in human induced IMR90 Pluripotent Stem Cells (UKN2) (AID 2284233);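 also: cells exposed to compound for 24 h after a 24 h migration phase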
How it was run: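 After calcein-AM/Hoechst staining, viability is quantified by high-content fluorescence imaging, relative to DMSO, in iPSC (IMR90)-derived neural crest cells. Exposure lasts 24 h, starting after a 24 h migration period on PLO/laminin/fibronectin coating.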

[11] = CCTE_Mundy_HCI_Cortical_NOG_BPCount: CCTE's Neurite Outgrowth Assay in rat cortical cells for Branch Point Count, Mundy Lab (AID 2284237)
How it was run: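 Measured 50.33 h after dosing, this morphology endpoint uses rat primary cortical cultures labelled for betaIII-tubulin. Branch points are quantified by high-content imaging, with DMSO as negative control and baseline.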

[12] = CCTE_Mundy_HCI_hNP1_Casp3_7: CCTE's Caspase-Glo 3/7 Assay in human neuroprogenitor cells for Apoptosis, Mundy Lab (AID 2284240)
How it was run: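 Apoptosis is scored by activated caspase-3/7 luminescence in WA09-derived neural progenitor cells, measured 26.5 h after chemical dosing. Values represent gain of signal relative to DMSO vehicle.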

[13] = IUF_NPC2c_oligodendrocyte_migration_120hr: Leibniz Research Institute for Environmental Medicine (IUF) 120-hour Neural Progenitor Cell Migration Assay for Oligodendrocyte Migration (NPC2c) (AID 2284297);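 also: O4-positive oligodendrocyte migration distance divided by radial glia migration distance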
How it was run: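 Human fetal neural progenitor spheres (0.3 mm) are plated on poly-D-lysine/laminin in N2 differentiation medium and exposed for 120 h, with half-medium renewal at day 3. Oligodendrocyte (O4+) migration distance comes from ICC imaging, normalised to radial glia migration.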

[14] = IUF_NPC2a_radial_glia_migration_120hr: Leibniz Research Institute for Environmental Medicine (IUF) 120-hour Neural Progenitor Cell Migration Assay for Radial Glia Migration (NPC2a) (AID 2284298)
How it was run: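 Human fetal-cortex neural progenitor spheres (0.3 mm) plated on poly-D-lysine/laminin in N2 differentiation medium, exposed 120 h at 37C with half-medium renewal at day 3. Radial glia migration distance (um) measured from Hoechst-stained nuclei images; DMSO baseline.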

[15] = IUF_NPC2a_radial_glia_migration_72hr: Leibniz Research Institute for Environmental Medicine (IUF) 72-hour Neural Progenitor Cell Migration Assay for Radial Glia Migration (NPC2a) (AID 2284299)
How it was run: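 Single 0.3 mm neurospheres were plated per well in N2 differentiation medium and exposed from the start of differentiation. After 72 hours, brightfield images were taken and radial glia migration from the sphere core edge was measured manually in four directions, averaged per well.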

[16] = IUF_NPC2b_neuronal_migration_120hr: Leibniz Research Institute for Environmental Medicine (IUF) 120-hour Neural Progenitor Cell Migration Assay for Neuron Migration (NPC2b) (AID 2284300)
How it was run: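 0.3 mm hNPC spheres on poly-D-lysine/laminin in N2 differentiation medium exposed 120 h, half-medium refresh day 3; 7 concentrations, DMSO max 0.1%. Neuron (TUBB3) distance from sphere core by ICC imaging, normalised to radial glia migration.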

[17] = IUF_NPC3_neuronal_differentiation_120hr: Leibniz Research Institute for Environmental Medicine (IUF) 120-hour Neuronal Differentiation Assay (NPC3) (AID 2284301)
How it was run: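 Value is percent TUBB3-positive neurons among Hoechst-stained nuclei in the migration area, scored by trained CNN after 120 h differentiation. Primary hNPC spheres on poly-D-lysine/laminin, N2 medium, continuous dosing from day 0, half-refeed day 3; DMSO reference.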

[18] = IUF_NPC4_neurite_length_120hr: Leibniz Research Institute for Environmental Medicine (IUF) 120-hour Neuronal Morphology Assay for Neurite Length (NPC4) (AID 2284302)
How it was run: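 Neurite length, the mean in um across TUBB3-stained neurons, is derived by skeletonization of high-content images after 120 h differentiation. Compound exposure, 7 concentrations plus solvent control, ran from plating of hNPC spheres on poly-D-lysine/laminin, with medium half-replaced on day 3.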

[19] = IUF_NPC5_oligodendrocyte_differentiation_120hr: Leibniz Research Institute for Environmental Medicine (IUF) 120-hour Oligodendrocyte Differentiation Assay (NPC5) (AID 2284304; active = hit-call score of the fitted dose curve at least 0.9, where 1 is the maximum;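 also: primary human fetal neural progenitor spheres plated to migrate and differentiate; share of O4-positive cells among Hoechst nuclei found by CNN image analysis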)
How it was run: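 Human fetal neural progenitor spheres (0.3 mm) plated on poly-D-lysine/laminin in N2 differentiation medium and exposed for 120 h at 7 concentrations, with half-medium renewal at day 3. O4-positive cells identified by CNN, expressed as percent of Hoechst nuclei.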

[20] = IUF_NPC4_neurite_area_120hr: Leibniz Research Institute for Environmental Medicine (IUF) 120-hour Neuronal Morphology Assay for Neurite Area (NPC4) (AID 2284305; active = hit-call score of the fitted dose curve at least 0.9, where 1 is the maximum)
How it was run: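 Neurite area (pixels, nuclei excluded) of TUBB3-positive neurons from hNPC spheres differentiating 5 days under continuous exposure at 37 C, 5% CO2. High-content imaging; loss of signal versus DMSO control across 7 concentrations.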

[21] = IUF_NPC2-5_cytotoxicity_72hr: Cytotoxicity Assessment at 72 hours in the Leibniz Research Institute for Environmental Medicine (IUF) Neural Progenitor Cell Migration and Differentiation Assay for Cytotoxicity (NPC2-5) (AID 2284306; active = hit-call score of the fitted dose curve at least 0.9, where 1 is the maximum;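 also: LDH release into supernatant measured by resorufin fluorescence marking membrane damage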)
How it was run: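 Membrane-integrity cytotoxicity at 72 h, read as LDH-driven resorufin fluorescence in supernatant. hNPC spheres from fetal cortex differentiate on coated plates in N2 medium, 37C, 5% CO2; seven serial compound concentrations plus solvent control (DMSO ≤0.1%).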

[22] = IUF_NPC2-5_cytotoxicity_120hr: Cytotoxicity Assessment at 120 hours in the Leibniz Research Institute for Environmental Medicine (IUF) Neural Progenitor Cell Migration and Differentiation Assay (NPC2-5) (AID 2284307; active = hit-call score of the fitted dose curve at least 0.9, where 1 is the maximum)
How it was run: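 Human fetal (GW 16-19) neural progenitor spheres (0.3 mm) plated on poly-D-lysine/laminin in N2 differentiation medium, exposed 120 h with half-medium renewal at day 3; 7 concentrations plus solvent control, DMSO ≤0.1%. LDH release in supernatant read by resorufin fluorescence.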

[23] = IUF_NPC2-5_cell_number_120hr: Cell Number Assessment at 120 hours in the Leibniz Research Institute for Environmental Medicine (IUF) Neural Progenitor Cell Migration and Differentiation Assay (NPC2-5) (AID 2284308);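 also: count of Hoechst-stained nuclei in migration zone around plated human neural progenitor spheres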
How it was run: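 Human fetal neural progenitor spheres (0.3 mm) plated on poly-D-lysine/laminin in N2 differentiation medium, exposed five days across 7 concentrations with half-medium refresh at day 3. Hoechst-positive nuclei counted in migration area at 120 h, relative to DMSO.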

[24] = IUF_NPC2-5_viability_120hr: Viability Assessment at 120 hours in the Leibniz Research Institute for Environmental Medicine (IUF) Neural Progenitor Cell Migration and Differentiation Assay (NPC2-5) (AID 2284312)
How it was run: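 Alamar blue resorufin fluorescence read after 5 days of differentiation, with compound present from day 0 and replenished at day 3. Primary hNPC spheres on laminin-coated plates, 37C; seven concentrations plus solvent control, fitted against DMSO.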

[25] = CCTE_Mundy_HCI_iCellGluta_NOG_NeuriteLength: CCTE's Neurite Outgrowth Assay in iCellGluta cells for Neurite Length, Mundy Lab (AID 2284318; active = hit-call score of the fitted dose curve at least 0.9, where 1 is the maximum)
How it was run: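 Automated high-content imaging of betaIII-tubulin (Alexa Fluor-488) and Hoechst-stained cells gave neurite length, normalized to the DMSO baseline.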

[26] = IUF_NPC1_cytotoxicity_72hr: Cytotoxicity Assessment at 72 hours in the Leibniz Research Institute for Environmental Medicine (IUF) Neural Progenitor Cell Proliferation Assay (NPC1) (AID 2284332; active = hit-call score of the fitted dose curve at least 0.9, where 1 is the maximum;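 also: rising LDH signal means more cytotoxicity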)
How it was run: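 Membrane-integrity loss is scored from LDH released into the medium, detected as resorufin fluorescence, with activity fitted upward relative to baseline. Test material stays on human fetal-derived progenitor spheres for 72 h.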

[27] = CCTE_Mundy_HCI_iCellGluta_NOG_NeuronCount: CCTE's Neurite Outgrowth Assay in iCellGluta cells for Neuron Count, Mundy Lab (AID 2284340; active = hit-call score of the fitted dose curve at least 0.9, where 1 is the maximum;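 also: cells fixed about 48 h after compound addition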)
How it was run: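 Neuron count read by automated high-content imaging of Hoechst 33342 and betaIII-tubulin/Alexa Fluor-488 labelling in human iPSC glutamatergic neurons. Activity fitted relative to DMSO.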

[28] = CCTE_Mundy_HCI_iCellGluta_NOG_NeuriteCount: CCTE's Neurite Outgrowth Assay in iCellGluta cells for Neurite Count, Mundy Lab (AID 2284342; active = hit-call score of the fitted dose curve at least 0.9, where 1 is the maximum;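 also: chemical exposure about 48 hours starting 2 hours after plating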)

Measured: AC50

[Cl-].[Cl-].[NH2-].[NH2-].[Pt+4]
active: [2] 0.029 µM | [17] 9.95 µM | [18] 33.2 µM | [21] 34.7 µM | [23] 28.4 µM | [25] 26 µM | [27] 85.7 µM | [28] 70 µM
inactive: all other assays above
